An excerpt weighted towards active compounds, which were near 4.1% of everything screened.
TIM10 inh – TIM10 yeast growth inhibition; inhibition, % at 10 µM; hit rate 1.4% among 330,000; S. cerevisiae TIM10 strain growth, BacTiter-Glo luminescence, 24 h;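 active = inhibition of 40% or more at the single tested concentration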;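 note: wild-type TIM10 isogenic control strain grown at permissive 25 °C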
NLRP3 yeast inh – inhibitors of NALP3 inflammasome in yeast; hit rate 0.39% among 330,000; inhibition, % at 10 µM; Yeast reconstituted NLRP3/ASC/caspase-1, beta-gal luminescence, 24 h;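 active = inhibition of 50% or more; inactive = inhibition below 50%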
NALP1 inh – NALP1 inhibition; hit rate 0.61% among 280,000; S. cerevisiae NALP1/ASC/caspase-1 growth, X-gal OD620, 72 h; inhibition, % at 10 µM; in the data active = inhibition mostly above about 24%, no sharp cut-off; inactive = mostly below about 32%
tim23-1 inh – inhibits growth of tim23-1 mutant yeast. S. cerevisiae tim23-1 growth, BacTiter-Glo luminescence, 24 h. inhibition, % at 20 µM. hit rate 1.3% among 330,000;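 active = growth inhibition of the mutant yeast at or above 50%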;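 note: temperature-sensitive mutant grown at 25 °C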
tim10-1 inh – growth inhibitors of tim10-1 mutant yeast; S. cerevisiae tim10-1 ts strain growth, BacTiter-Glo, 24 h; inhibition, % at 20 µM; hit rate 2.2% among 330,000; AID 463190;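 active = inhibition of at least 40%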;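 note: mutant grown at 25 °C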
tim10 confirm – TIM10 yeast growth inhibition, confirmed | shares compounds with TIM10 inh | S. cerevisiae tim10 strain growth, BacTiter-Glo luminescence, 24 h | inhibition, % at 10 µM | hit rate 63% among 4,600 | AID 463215;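 active = inhibition of yeast growth at or above a set limit in either of two replicates at 10 µM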; note: this counterscreen used the strain with wild-type TIM10
tim23-1 conf – tim23-1 yeast growth inhibition, confirmed; inhibition, % at 20 µM; AID 463218; S. cerevisiae tim23-1 growth, BacTiter-Glo luminescence, 24 h; shares compounds with tim23-1 inh; hit rate 83% among 4,400;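 active = inhibition above about 39% in either of two replicate wells at 20 µM, limit read from the data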;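 note: temperature-sensitive tim23-1 mutant grown at 25 °C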
Large screens that a line does not name were inactive (follow-up assays come after a bar, where shown).

NC(=O)NC(CC(=O)NNC(=O)c1ccccn1)c1ccccc1Cl (stereo unspecified)	none (no result: NALP1 inh)
O=C(COC(=O)c1ccccc1O)NCc1ccc2c(c1)OCO2	none (no result: NALP1 inh)
Cc1ccc(C(=O)O/N=C(\N)Cc2ccc([N+](=O)[O-])cc2)c(Cl)c1	TIM10 inh 89.3, tim23-1 inh 88.0 | tim10 confirm 96.0 | tim23-1 conf 65.0
O=c1c(Cl)c(NCc2ccccc2Cl)cnn1C12CC3CC(CC(C3)C1)C2	TIM10 inh 41, tim23-1 inh 52 | tim10 confirm inactive | tim23-1 conf 55
COc1cc2cc(Oc3ccc4ccc(=O)oc4c3)c(=O)oc2cc1OC(C)=O	none
O=C1/C(=C/c2ccncc2)SC(=S)N1C1CCCCC1	TIM10 inh 50.1, tim23-1 inh 50.8 | tim10 confirm inactive | tim23-1 conf 38.6
CCCOC(=O)Oc1ccc2c(=O)c(Oc3cc(C)cc(C)c3)coc2c1	TIM10 inh 46.6, tim23-1 inh 50.8 | tim10 confirm 41.2 | tim23-1 conf 52.8
N/C(=N\OC(=O)c1ccccc1Cl)c1ccncc1	none
Cc1cccc(N(C)Cc2nnc(-c3cccc(Br)c3)o2)c1	none
O=C(O)/C=C/c1cn(-c2ccccc2)nc1-c1ccc2c(c1)OCCO2	none
COc1ccc2cc(CN(Cc3ccco3)Cc3nnnn3C3CCCCC3)c(=O)[nH]c2c1	TIM10 inh 41, tim23-1 inh 59 | tim10 confirm inactive | tim23-1 conf 60
COc1ccc(-c2c(C)nn3c(N4CCN(Cc5ccccc5)CC4)cc(C)nc23)cc1OC	none
CCCc1ccc(O)c(N=Cc2cc(Br)cc(OCC)c2O)c1	TIM10 inh 43, tim23-1 inh 57 | tim10 confirm 33 | tim23-1 conf 74
Cc1ccc(NS(=O)(=O)c2ccc(C(=O)NCCCN3CCCC3=O)cc2)cc1	none (no result: NALP1 inh)
CC(OC(=O)/C=C/c1ccc2ccccc2n1)C(=O)N(C)c1ccccc1 (stereo unspecified)	TIM10 inh 43, tim23-1 inh 52 (no result: NALP1 inh) | tim10 confirm 42 | tim23-1 conf 53
Cc1c(C(=O)Oc2cccc3cccnc23)oc2ccccc12	TIM10 inh 53.5, tim23-1 inh 64.6 | tim10 confirm 40.5 | tim23-1 conf 58.3
Cc1onc(-c2ccccc2Cl)c1C(=O)NCc1ccc(F)cc1	none
CCC(=Nc1ccccc1OC)C1=C(O)CC(c2ccccc2)CC1=O (stereo unspecified)	none
CC1=Nn2c(nnc2-c2ccc(F)cc2)SC1	none
CC1CCN(C(=O)C(C)c2ccc([N+](=O)[O-])cc2)CC1 (stereo unspecified)	none
CC(NC(=O)c1ccc([N+](=O)[O-])o1)C12CC3CC(CC(C3)C1)C2 (stereo unspecified)	TIM10 inh 44.9, tim23-1 inh 61.4 | tim10 confirm 59.4 | tim23-1 conf inactive
Cc1ccc2nc(N(CCCN(C)C)C(=O)c3cc(-c4cccs4)nc4ccccc34)sc2c1	TIM10 inh 41, tim23-1 inh 60 | tim10 confirm 42 | tim23-1 conf inactive
COc1ccccc1Nc1ccncc1[N+](=O)[O-]	none
N#CCSc1nnc(-c2c[nH]c3ccccc23)o1	none
CCOC(=O)CSc1c(-c2cccs2)[nH]c2ccccc12	TIM10 inh 49, tim23-1 inh 55 | tim10 confirm inactive | tim23-1 conf 52
Cn1c(=O)c(Sc2ccccc2)c(O)c2ccccc21	none
CCOC(=O)c1ccc(NC(=S)N2CCSC2c2c(F)cc(F)cc2F)cc1 (stereo unspecified)	none
CC(C)(C)c1ccc(S(=O)(=O)N2CCC(c3nc4ccc(Cl)cc4[nH]3)CC2)cc1	TIM10 inh 49.9, tim23-1 inh 63.8 | tim10 confirm 56.0 | tim23-1 conf inactive
Cc1ccc(C(=O)Oc2oc(-c3ccco3)nc2C=Nc2ccccc2)cc1	none (no result: TIM10 inh, NLRP3 yeast inh, tim23-1 inh, tim10-1 inh)
CC(C)(C)NC(=S)NC(=O)C12CC3CCC(CC(C3)C1)C2	TIM10 inh 45, tim23-1 inh 50 | tim10 confirm inactive | tim23-1 conf 59
Nc1ccc(-c2nc3c(ccc4ccccc43)[nH]2)cc1	TIM10 inh 65.8, tim23-1 inh 57.6 | tim10 confirm 66.1 | tim23-1 conf 52.2
CN(C)C=NC(=O)c1[nH]c2ccc(Cl)cc2c1-c1ccccc1	none
COc1ccccc1N1CC(C)(C)C(=O)N(C(=O)c2ccc(Cl)cc2)C1=S	TIM10 inh 45, tim23-1 inh 51 | tim10 confirm 54 | tim23-1 conf 52
CCNC(=S)N/N=C/c1sc(N2CCCCC2)nc1-c1cccs1	none
CCOC(=O)CSC1=NC(=O)/C(=C\c2ccc(Cl)cc2)S1	TIM10 inh 49.5, tim23-1 inh 71.2 | tim10 confirm 58.2 | tim23-1 conf 44.9
CCn1c(CSc2nc3ccccc3s2)nc2ccccc21	TIM10 inh 51, tim23-1 inh 54 | tim10 confirm 44 | tim23-1 conf 52
Cc1ccc(-c2nnc(N3CCCCCC3)c3ccccc23)cc1	TIM10 inh 43.8, tim23-1 inh 59.9 | tim10 confirm inactive | tim23-1 conf 54.2
COc1ccc(/C=C(\C#N)C(=O)N=CN(C)C)cc1	none
Cc1ccc2cc3cc(C(=O)NCCCN4CCCCCC4)oc3nc2c1	TIM10 inh 58.3, tim23-1 inh 50.6 | tim10 confirm inactive | tim23-1 conf inactive
O=C(N/N=C/c1cc(Br)cc(Br)c1O)c1ccncc1	TIM10 inh 45, tim23-1 inh 65 | tim10 confirm 51 | tim23-1 conf 65
Clc1ccc(OCCCN2CCc3ccccc3C2)c(Br)c1	none
C=CCn1c(O)c(N=NC(=O)c2ccc3c(c2)OCO3)c2ccccc21	none
COc1ccc(CNCCC(c2ccc(F)cc2)c2ccc(OC(C)C)cc2)cc1OC (stereo unspecified)	none (no result: NALP1 inh)
COc1ccc(Nc2nc(OC)nc(OC)n2)cc1	none
CCN(CC)CCNC(=O)c1ccc2c(c1NCCO)C(=O)c1ccccc1C2=O	TIM10 inh 43.5, tim23-1 inh 69.7 | tim10 confirm 48.5 | tim23-1 conf 60.0
Cc1ccc(SCCC(=O)OC(C)C(=O)Nc2ccccc2)cc1 (stereo unspecified)	none (no result: NALP1 inh)
O=C1/C(=C/c2ccc(O)cc2)COc2ccccc21	TIM10 inh 46, tim23-1 inh 78 | tim10 confirm 36 | tim23-1 conf 50
Cc1cc(=O)oc(C)c1C(=O)n1nc(C)c2c1C[C@@H]1[C@H]2C1(C)C	none
COc1ccc(OC)c(S(=O)(=O)N2CCC(C(=O)NC3CC3)CC2)c1	none
Cc1ccc2cc3cc(C(=O)N4CC(C)CC(C)C4)oc3nc2c1 (stereo unspecified)	TIM10 inh 48, tim23-1 inh 53 | tim10 confirm 39 | tim23-1 conf 60
Oc1ccccc1-c1nc(NC2CCCC2)c2ccccc2n1	TIM10 inh 44, tim23-1 inh 64 | tim10 confirm 35 | tim23-1 conf 58
